A selection: hits, their analogues and other compounds. The true share with any hit is near 2.9%.
p53 reactivator: qHTS assay for re-activators of p53 using a Luc reporter; H1299 p53-A138V BP100-luciferase reporter, luminescence, 24 h; Potency, µM (top dose mostly 92.2 µM), inactives show at the top dose activity change, positive = activation, usual class: activators; 0.063% of 320,000 active; further: potency means the concentration at half of the fitted maximal effect; % of control where 0% means no effect; nearly all actives have a fitted effect of over 45% in size
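p53-null H1299 cells stably carrying temperature-sensitive p53-A138V and a BP100-luciferase reporter were pinned with compounds (4-point, 1:5 series) and held 24 hrs at 37 deg C. Luminescence was read 10 min after detection reagent.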
HEK293 tox: qHTS of GLP-1 Receptor Inverse Agonists: Cytotox Screen; HEK293 cAMP-luciferase reporter cells, luminescence, 24 h; Potency, µM (titrated, usually from 38.3 µM), without a hit: at the highest dose activity change, negative = inhibition, most hits filed as inhibitors; 0.13% of 410,000 active; AID 624418, 2012;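 further: loss of luciferase light is scored as toxicity; potency means the concentration at half of the fitted maximal effect; on the % scale 0 is the no-effect control and ±100 the full control effect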
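1536-well qHTS counterscreen of the MLSMR; 200 cells/uL, 12 h pre-incubation, 23 nL cpd, 24 h at 37 deg C 5% CO2, luciferase detection reagent, 12 min RT, luminescence. Inhibition = undesired.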
ClpP mod: qHTS Assay for Activators of ClpP; purified B. subtilis ClpP, FRET peptide cleavage, 20 min; Potency, µM (doses to about 57.5 µM), without a hit: top-dose activity change, negative = active; 1.9% of 340,000 active; AID 651965, 2013; active means well fitted falling curve with a large enough effect; inconclusive means small, poorly fitted or top-dose-only effect; inactive means no such curve, though single readings can be large or run the other way; further: potency means the concentration at half of the fitted maximal effect; the source files actives as falling curves though it sought activators and does not explain the sign; nearly all actives have a fitted effect of over 65% in size
Target sequence (P80244 whole entry, looked up): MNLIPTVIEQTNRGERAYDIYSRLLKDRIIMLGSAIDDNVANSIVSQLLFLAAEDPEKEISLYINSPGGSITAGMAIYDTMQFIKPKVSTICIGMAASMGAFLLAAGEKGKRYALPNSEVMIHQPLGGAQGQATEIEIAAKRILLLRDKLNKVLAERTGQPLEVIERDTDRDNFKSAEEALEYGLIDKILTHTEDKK
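Purified B. subtilis ClpP, 10 microg/mL final in Tris/HCl pH8 with KCl, BSA, glycerol and Tween-20, cleaved an Abz/nitrotyrosine-quenched decapeptide. Fluorescence (ex 320, em 430) was read at 0 and 20 min at room temperature. Delta was normalized to 5.8 microM ADEP and DMSO/no-enzyme controls.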
GLP-1R inv ag: qHTS of GLP-1 Receptor Inverse Agonists (Inhibition Mode). HEK293 GLP-1R CRE-luciferase, luminescence, 24 h; GLP-1R form is constitutively active. Glucagon-like peptide 1 receptor (Homo sapiens), P43220. Potency, µM (doses to about 38.3 µM), for inactives: at the top dose activity change, negative = inhibition, usual class: inhibitors. 1.6% of 410,000 active; further: potency means the concentration at half of the fitted maximal effect; on the % scale 0 is the no-effect control and ±100 the full control effect; nearly all actives have a fitted effect of over 55% in size
Target sequence (P43220 whole entry, looked up): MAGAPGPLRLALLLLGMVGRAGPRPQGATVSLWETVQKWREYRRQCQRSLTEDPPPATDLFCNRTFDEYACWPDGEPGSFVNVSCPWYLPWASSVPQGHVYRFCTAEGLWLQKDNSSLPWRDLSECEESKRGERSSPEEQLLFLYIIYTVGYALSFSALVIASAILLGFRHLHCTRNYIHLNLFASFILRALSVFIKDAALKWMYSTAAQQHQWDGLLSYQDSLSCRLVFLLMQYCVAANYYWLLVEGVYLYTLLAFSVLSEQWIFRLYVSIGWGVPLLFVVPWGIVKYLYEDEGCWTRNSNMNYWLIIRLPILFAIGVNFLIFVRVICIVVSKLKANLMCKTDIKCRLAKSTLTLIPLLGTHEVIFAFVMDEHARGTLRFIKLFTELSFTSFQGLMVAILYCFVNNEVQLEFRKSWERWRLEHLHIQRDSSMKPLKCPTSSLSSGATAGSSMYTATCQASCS
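Assay principle: reduced luminescence from a cAMP-responsive reporter in HEK293 cells co-expressing a constitutively active GLP-1R. Conditions: 24 hr compound incubation, 37 deg C, 5% CO2.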
GLP-1R agonist: qHTS of GLP-1 Receptor Agonists | Glucagon-like peptide 1 receptor (Homo sapiens), P43220 | HEK293 GLP-1R CRE-luciferase, luminescence, 4-6 h; cells express a hypersensitive GLP-1R form | Potency, µM (top dose mostly 45.6 µM), for the others: at the highest dose activation, most hits filed as activators | 0.007% of 380,000 active | AID 624172, 2012; further: potency means the concentration at half of the fitted maximal effect; % of control where 0% means no effect
LDHA inh: qHTS assay for inhibitors of human lactate dehydrogenase; L-lactate dehydrogenase A chain (Homo sapiens), P00338; purified LDHA, NADH/diaphorase-resazurin fluorescence; active compounds read low; activity change, % (values are at about 110 or 230 µM); 0.15% of 480,000 active; in the data active means activity change below about -30%; inconclusive means mostly about -25% to -30%;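 further: plate controls were DMSO wells for no effect and wells without enzyme for full effect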
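Resorufin fluorescence (ex540/em590), read at 0 and 20 min after diaphorase/resazurin addition, reports the NADH left after a 5 min room-temperature reaction of 2 nM human LDH5 with 0.06 mM NADH and 0.2 mM pyruvate.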
* marks the source's active call; other numbers are inactive results; ? = inconclusive; nt = no result given; ! = repeats disagree. Unless noted, the call rests on the fitted dose curve; in most records, active means well fitted curve in the direction sought with a large enough effect; inconclusive means small, poorly fitted or top-dose-only effect, or another doubt; inactive means no such curve, though single readings can be large; an effect the other way counts as inactive or inconclusive.

SMILES	p53 reactivator	HEK293 tox	ClpP mod	GLP-1R inv ag	GLP-1R agonist	LDHA inh
COc1ccc(OC)c(NC(=O)c2ccc(CN3CCc4ccccc4C3)cc2)c1	7.0%	2.3%	-2.6%	11.2µM*	1.8%	-0.4
Cc1ccc(Cl)cc1N1CCN(C(=O)C2CCN(S(=O)(=O)c3cccnc3)CC2)CC1	-2.5%	0.8%	-2.3%	?	1.1%	-2.5
CCOC(=O)C1=C(c2ccccc2)NC(N)=NC1c1ccc(OCc2ccc(C(=O)OC)cc2)cc1 (configuration not stated)	4.8%	?	-2.0%	8.91µM*	8.4%	-2.4
COc1cccc(C2CC(c3cccs3)=NN2C(=O)CSc2nc3ccccc3s2)c1OC (configuration not stated)	-9.7%	-17.4%	28.2µM*	?	-3.7%	-5.3
CCN1C(=O)[C@H]2[C@@H](c3ccc(-c4cccc(Cl)c4)c(OC)c3)N[C@@](CC(C)C)(C(=O)OC)[C@H]2C1=O	-2.1%	-1.9%	-7.6%	7.94µM*	-6.2%	0.4
COc1ccc(-n2cc(-c3ccccc3)c3c(NCCc4ccc(OC)c(OC)c4)ncnc32)cc1	nt	-10.8%	?	?	nt	2.1
Cc1cc(O)c(C(C)C)cc1NC(=O)Nc1cccc2ccccc12	-4.9%	-5.0%	nt	6.31µM*	18.1%	11.0
COc1cc(-c2nnc(SCC(=O)/C(C#N)=C(\C)N)o2)cc(OC)c1OC	2.3%	13.5%	14.1µM*	9.0%	-1.1%	-4.2
Cc1noc(C)c1COc1cccc(C(=O)OCCOc2ccc(F)cc2)c1	11.6%	17.9%	-7.2%	10µM*	11.0%	2.4
COc1ccc2ccccc2c1CN1CCN(C(=O)c2ccco2)CC1	-7.1%	?	0.3%	?	7.4%	1.2
COc1cc(C)cc2oc(=O)c(CC(=O)Nc3ccc(NC(C)=O)cc3)c(C)c12	nt	nt	nt	nt	nt	-1.4
CCc1ccc(-c2cn3c(n2)sc2cc(C(=O)NCCC4=CCCCC4)ccc23)cc1	nt	2.1%	25.1µM*	23.5%	nt	0.2
COc1nccnc1NS(=O)(=O)c1ccc(NS(=O)(=O)c2ccc(NC(C)=O)cc2)cc1	-1.6%	-12.5%	1.3%	5.9%	-8.1%	-1.7
O=C(CSc1nc2c([nH]c3ccccc32)c(=O)n1-c1ccc(F)cc1)Nc1ccc2c(c1)OCO2	nt	-11.5%	?	-13.9%	-2.9%	1.1
COC(=O)c1c(C)[nH]c(/C=N/Nc2ccccc2)c1C	6.7%	-0.4%	nt	10µM*	24.9%	5.6
O=C(CCCN1CCN(c2ccccc2)CC1)c1ccc(F)cc1	nt	-9.5%	1.4%	12.7%	-2.7%	1.6
CCC(C)n1nccc1NC(=O)C(C)OC(=O)c1cc2ccccc2[nH]1 (configuration not stated)	-2.9%	5.5%	28.2µM*	-23.4%	2.4%	-4.1
COCCOc1cccc(F)c1C(=O)/C=C/c1ccc(C#N)cc1	nt	nt	nt	nt	nt	2.6
Cc1ccc(C)c(OCc2cc(C(=O)N3CCN(C4CCCCC4)CC3)no2)c1	nt	3.3%	-7.6%	?	8.6%	-1.4
O=[N+]([O-])c1ccc(O)c(C=Nc2cccc3ncccc23)c1	2.7%	?	nt	7.6%	6.2%	36.8
COc1ccc(/C=N/NC(=O)c2cccnc2)cc1CN1CCCc2ccccc21	-7.1%	6.6%	nt	10µM*	7.6%	-5.9
COc1cc(/C=N/NC(=O)c2ccc(NC(=O)C3CC3)cc2)ccc1OC(C)=O	-1.4%	4.4%	-4.4%	4.3%	0.9%	-9.2
O=C(CSc1ncnc2c1cnn2CCc1ccccc1)Nc1cccc(C(F)(F)F)c1	-7.6%	-29.9%	-2.1%	7.94µM*	-23.3%	-0.2
CCOC(=O)C1=C(C)N=c2s/c(=C/c3ccc(OCC(=O)O)cc3)c(=O)n2C1c1ccc(F)cc1 (configuration not stated)	-5.9%	-26.3%	0.3%	?	-1.3%	-1.1
Cc1nnsc1-c1nc2ccccc2[nH]1	0.5%	-15.4%	25.1µM*	19.6%	7.4%	-5.9
SMILES	p53 reactivator	HEK293 tox	ClpP mod	GLP-1R inv ag	GLP-1R agonist	LDHA inh
CC(=O)Nc1cccc(OCc2ccc([N+](=O)[O-])cc2)c1	nt	-10.4%	0.2%	34.1%	5.1%	-2.1
CC(=O)N(Cc1cc2cccc(C)c2[nH]c1=O)C(C)C	nt	nt	nt	nt	nt	9.5
COCCN(C(=O)COC(=O)/C=C/c1ccc(SC)cc1)c1c(N)n(Cc2ccccc2)c(=O)[nH]c1=O	nt	9.6%	22.4µM*	-5.3%	17.3%	-6.1
Cc1cc(Cl)ccc1OCCCC(=O)N1CCOCC1	?	-10.3%	-1.5%	-25.6%	-1.1%	-2.5
O=c1c2c(nc3c(-c4cccc5ccccc45)c[nH]n13)CCC2	10.9%	-3.9%	11.2µM*	-9.8%	-8.0%	0.0
Cc1ccc(OC(=O)c2cccc([N+](=O)[O-])c2)c(-n2nc3ccccc3n2)c1	?	-3.0%	-8.0%	28.7%	20.0%	-13.0
CCOC(CCNC(=O)c1cn(CC(C)C)c(=O)c2c1c1ccccc1n2C)OCC	-1.0%	-1.4%	nt	-12.0%	9.5%	-3.8
COC(=O)c1sc2ncccc2c1OCc1c(Cl)cccc1Cl	1.5%	-17.7%	-22.6%	0.0%	-3.9%	-0.1
Cc1onc(-c2ccccc2)c1C(=O)Nc1ccc2c(C)cc(=O)oc2c1	-5.3%	-1.0%	15.8µM*	-9.0%	17.5%	-7.8
Cc1cccc(NC(c2ccccc2F)c2ccc3ccc(C)nc3c2O)n1 (configuration not stated)	nt	0.1%	-3.2%	9.6%	nt	0.8
COc1ccc(C=C(c2ccc(OC)cc2)c2ccc(OC)cc2)cc1	4.1%	30.7%	31.6µM*	-92.7%	-12.0%	-4.2
O=C(c1ccoc1)N1CCCC(N2CCN(c3ccc(F)cc3)CC2)C1 (configuration not stated)	nt	4.0%	-0.8%	-17.7%	0.1%	-2.2
O=C(Nc1ccccc1)Nc1cccc2cccnc12	?	-13.3%	-4.8%	10µM*	0.9%	-12.1
COc1ccccc1NC(=O)Nc1cccc(C(=O)O)c1	2.3%	2.6%	nt	?	0.5%	-5.7
CC(=O)c1cc2c(cc1N(C(=O)c1ccco1)C(C(=O)NC1CCCC1)c1ccccc1F)OCO2 (configuration not stated)	-2.8%	-11.8%	-0.4%	8.4%	1.5%	-0.6
O=C(Cc1cccs1)Nc1nnc(Cc2ccc(F)cc2)s1	-0.3%	nt	nt	nt	nt	nt
Cc1cc(NC(=O)CSc2nc(-c3ccco3)cc(C(F)(F)F)n2)no1	-1.4%	?	25.1µM*	?	18.0%	-5.1
